Assay: JC-1 mitochondrial signal, unstimulated MM1S myeloma – cell-based, JC-1 fluorescence, 24 h, 100 nL compound, profiling panel (AID 1170); further: test concentration not given here
Details: MM1S mitochondrial potential, higher = more signal
`CC(C)[Si]1(C(C)C)O[C@@H](c2ccccc2)c2cc(-c3ccc(-c4ccc(Cl)c(Cl)c4)o3)nc(-c3ccccc3)c21` gave a z-score of -0.582. In the case of `OCCCC1=CC(c2cccs2)N(Cc2cc3c(cc2Br)OCO3)CC1` (stereo not given), the z-score is reported as -0.145. With `CCOC(=O)C[C@H]1[C@H](OC(=O)c2ccc(C(=O)c3ccccc3)cc2)[C@@H](NC(=O)c2ccc3ccccc3c2)c2cc(OCCCO)ccc2N1C(=O)Cc1ccc(OC)cc1` the z-score was -0.51. Compound `C=C(CC1([C@@H](NP(=O)(c2ccccc2)c2ccccc2)[C@H]2C[C@@H]2CCCC)CC1)c1ccccc1` has a z-score of -1.92. `COc1cc(COC(C)=O)ccc1OC(C)=O` showed a z-score of 0.528. With `C=C(CCCC)/C(=C/C[C@@H](OC(=O)c1ccncc1)c1ccc(OCCO)cc1)c1cc(C(=O)OC)ccc1OC` the z-score was -0.969. For `C=C(CCCC)C(=O)CC[C@@H](OC(=O)c1ccccc1-c1ccccc1C(=O)O)c1ccc(OCCO)cc1`, the z-score was -0.137. With `COCCOC(=O)N1C(=O)[C@@]2(c3cc(C#CCC(C(=O)OC)C(=O)OC)ccc31)[C@H](C(=O)Nc1nc3ccccc3s1)[C@H]1C(=O)O[C@H](c3ccccc3)[C@H](c3ccccc3)N1[C@@H]2c1ccccc1OCCO` the z-score was -1.19. For `NC(=O)N1C(=O)C2C(C1=O)C1C=C(c3ccc(CO)cc3)C2C(c2cccs2)N1Cc1cccc(OC(F)(F)F)c1` (stereo not given), the z-score was -1.67. Compound `COCCOC(=O)N1C(=O)[C@@]2(c3cc(C#CCNC(N)=O)ccc31)[C@H](C(=O)N1CCN(c3ncccn3)CC1)[C@H]1C(=O)O[C@H](c3ccccc3)[C@H](c3ccccc3)N1[C@@H]2c1ccc(OCCO)cc1` has a z-score of -1.51.
